# Values without a mark were called inactive.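 How the source made its calls: active = MAPPIT score above the 99th percentile of random reference set scores in the same batch; inactive = at or below it.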
# B1: rswl (protein)
# chain: MLKHFARWRLGSQLLKGCAAPVRQASKTSSAENLIAGTEEPQKKFVNPFSQPAPALSNDTISENKEERDKRLKVLQLEADIAHQEGRRVPSLEFFKDHHWEHVLTLPTKSARIKYFGYLWQIEMKKEADQRKKAERAKEAERRVAEMRKEREENTHIIYGLGHTSLFLRIYDTTINHWQNNRLTRAMQFAPKMVLDCSYDEHMNNREATYAAKQLMMCFAENRMNDEPFDLHYCNTQMDSRCMQSLQRYIPTMHNPEFPINLHSKCFTELFPKQNLVYLTPHCREDLVTYNPDDIYIVGAMVDTMNNEPLSLAKAKRLGLRMARLPLDRYLQWGSGSGKSLTLNQMINIMLDLKKTGDWDTALKHVPRRKVVQNEFQPRREKDHWSTGTRARKLNMRIDHLFDFDENRRQATSYATPQNVRQRREGLEFQLDTWATGKQKKKQRQN
# B2: bys (protein)
# chain: MGKPKKANVATIKNVNLEKQITEGRVAKNKNKDKVKLRAEESANIDARSSQKILAAAKLQQLELDEENFPSLVTVKKVNFSLNDGHVKEDEEVNETDLMADLDMDEDDVAAFERFQQPAQEGKRTLHLSKMIMQKIQEKEADIHTKISDEGSLKIEEIDPKVKEMYEGVRDVLKRYRSGKIPKAFKIIPKLRNWEQILFITEPHNWSAAAMFQGTRIFCSVLSQAMAQRFYNLVLLPRVRDDLCEYKKLNMHLYNALKRALFKPAAFMKGIILPLLEGGDCTLREAIIFGSVVARSSIPVLHSSACLLKICEMAYSGANSIFIRYFLDKRYALPYRVVDAAVFHFLRFENDKRELPVLWHQSLLTFAQRYKNDISSEQRDALLQLLKKKSHFKITPDVRRELQAASCRDVEMMETDNGLAGQPAKMYTDADVEYEG
# B3: Pfdn5 (protein)
# chain: MAATPSAPAKSEMIDLTKLSPEQLIQIKQEFEQEITNVQDSLSTLHGCQAKYAGSKEALGTFQPNWENRQILVPLTSSMYVPGRVKDLNRFVIDIGTGYYIEKDLEGSKDYFKRRVEYVQEQIEKIEKIHLQKTRFYNSVMSVLEMKQAAAAKLQSQQQSQPAVTQSS
# B4: CG33108 (protein)
# chain: MSNISSVAPPPPPPPMIVTPSTPATTKERPVGDNITTDECTWACEYPEVQKGCYLSRVCQYTPPKHCQYYSVNSIVQVGPTCGLVALSMLLGGSPTADDLLKDAIDQEYTLNGELFSAQYLFELTRKHMPGPAACQLHVGPLDCKKVKELLKAGGCLLVPYDADVNHAPCVKNGHRAHWALIVGYLVDTQDRFYVLARHGKSRNLAVWPLDTLSQSNENLKEFAQPKGYPDDEFLLPPGGIGGSLGLNERCILVNGLPKQVIHVRWS
# B5: Cpn (protein)
# chain: MEPGTIPSPVSAPVAAPVTPSAVAAPVQVVSPAAVAPAPAAPIAVTPVAPPPTLASVQPATVTIPAPAPIAAASVAPVASVAPPVVAAPTPPAASPVSTPPVAVAQIPVAVSAPVAPPVAATPTPVAPIPVAAPVIATPPVAASAPTPAAVTPVVSPVIATPPVVPANTTVPVAAPVAAVPAAVPVVAPVLAPAVAPAVAPVVAETPAPPPVAEIPVATIPECVAPLIPEVSVVATKPLAAAEPVVVAPPATETPVVAPAAASPHVSVAPAVETAVVAPVSASTEPPVAAATLTTAPETPALAPVVAESQVAANTVVATPPTPAPEPETIAPPVVAETPEVASVAVAETTPPVVPPVAAESIPAPVVATTPVPATLAVTDPDVTASAVPELPPVIAPSPVPSAVAETPVDLAPPVLPPVAAEPVPAVVAEETPETPAPASAPVTIAALDIPEVAPVIAAPSDAPAEAPSAAAPIVSTPPTTASVPETTAPPAAVPTEPIDVSVLSEAAIETPVAPPVEVTTEVAVADVAPPEAAADLIIEPVEPPAPIPDLLEQTTSVPAVEAAESTSSPIPETSLPPPNEAVASPEVAVAPITAPEPIPEPEPSLATPTEPIPVEAPVVIQEAVDAVEVPVTETSTSIPETTVEYPVAEKVLDPAITEAPVTTQEPDVANINDGAPATEITTPAVEIVTAAAEVSDTAIPLIDPPVPQEIAVAEIPETETKPAEVIVEQSTIPIEAPVPEVSKYAEPVISEAPAAEVPITAGDNPDNTSVGISEVVPTIAEKAVEEVPTSEIPEQSSSPSDSVPVAKITPLLRDLQTTDVSLLAIAATLDAIGEKLKDQKARNQQVMDRLCEIEKILGPPKSN
# B6: Lac (protein)
# chain: MWRPSISNCVWSTLLLAIFVQQTLAQRTPTISYITQEQIKDIGGTVEFDCSVQYAKEYNVLFLKTDSDPVFLSTGSTLVIKDSRFSLRYDPNSSTYKLQIKDIQETDAGTYTCQVVISTVHKVSAEVKLSVRRPPVISDNSTQSVVASEGSEVQMECYASGYPTPTITWRRENNAILPTDSATYVGNTLRIKSVKKEDRGTYYCVADNGVSKGDRRNINVEVEFAPVITVPRPRLGQALQYDMDLECHIEAYPPPAIVWTKDDIQLANNQHYSISHFATADEYTDSTLRVITVEKRQYGDYVCKATNRFGEAEARVNLFETIIPVCPPACGQAYIAGAEDVSATSFALVGILAALLFAR
# B7: Clp (protein)
# chain: MDILLANVSGLQFKAERDLIEQVGAIPLPFYGMDKSIAAVCNFITRNGQECDKGSACPFRHIRGDRTIVCKHWLRGLCKKGDQCEFLHEYDMTKMPECYFYSRFNACHNKECPFLHIDPQSKVKDCPWYKRGFCRHGPHCRHQHLRRVLCMDYLAGFCPEGPSCKHMHPHFELPPLAELGKDQLHKKLPTCHYCGELGHKANSCKQYVGSLEHRNNINAMDHSGGHSGGYSGHSGHIEGADDMQSNHHSQPHGPGFVKVPTPLEEITCYKCGNKGHYANKCPKGHLAFLSNQHSHK
# Assays:
# Assay in all cases: MAPPIT interaction score (arbitrary units); higher = stronger binary interaction signal, active = hit call of the paper
# [1] = molecular target: Jupiter; conditions: MAPPIT configuration: N-N; pair source set: DPIM
# [2] = molecular target: LTV1; conditions: MAPPIT configuration: N-N; pair source set: screen_1
# [3] = molecular target: Pfdn2; conditions: MAPPIT configuration: N-N; pair source set: Lit-BM-16
# [4] = molecular target: LRR; conditions: pair source set: RRS
# [5] = molecular target: Kaz; conditions: MAPPIT configuration: N-N; pair source set: Curagen_low_conf
# [6] = molecular target: Lac; conditions: pair source set: Lit-BM-16
# 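Further: HEK293T cells with Epo stimulation, STAT-responsive firefly luciferase reporter, fold induction versus unstimulated cells divided by the larger fold induction of two negative controls lacking either bait or prey.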
binder,measurement,setting,value
B1,MAPPIT interaction score,[1],0.211
B2,MAPPIT interaction score,[2],1.68
B3,MAPPIT interaction score,[1],-0.0979
same,MAPPIT interaction score,[3],5.87 (active)
B4,MAPPIT interaction score,[4]; MAPPIT configuration: N-C,1.24
same,MAPPIT interaction score,[4]; MAPPIT configuration: N-N,-0.128
B5,MAPPIT interaction score,[5],0.293
B6,MAPPIT interaction score,[6]; MAPPIT configuration: N-C,-0.593
same,MAPPIT interaction score,[6]; MAPPIT configuration: N-N,-0.017
B7,MAPPIT interaction score,[1],-0.085
